# Data as given in PubChem BioAssay.
# Where “and” joins values, the source holds several entries; their conditions need not be identical. Equal entries are not always repeated. Records with an inconclusive call do not appear. Calls of active or inactive are those of the source.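 How the source made its calls, unless noted: active means normalized viability below 100% at a tested concentration; inactive means the rest.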
# How the values were obtained:
# [1] = viability loss in pontine glioma line – cell-based, SU-DIPG-XVII, MIPE5.0, CellTiter-Glo, qHTS, dose response (AID 1347060; cut-off not given, nearly all actives have AC50 up to about 26 µM;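 on AC50: cells exposed to compound for 48 hours before viability readout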); settings: CellTiter-Glo ATP luminescence
# [2] = viability loss in pontine glioma line – cell-based, SU-DIPG-XIII, MIPE4.0, CellTiter-Glo, qHTS, dose response (AID 1347061; cut-off not given, nearly all actives have AC50 up to about 37 µM;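 further: cells exposed to compound for 48 hours before readout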); settings: CellTiter-Glo ATP luminescence
# [3] = viability loss in pontine glioma line – cell-based, JHH-DIPG-1, MIPE4.0, CellTiter-Glo, qHTS, dose response (AID 1347062; cut-off not given, nearly all actives have AC50 up to about 27 µM;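 on AC50: cells exposed to compound for two days before readout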); settings: JHH-DIPG-1 viability, CellTiter-Glo ATP luminescence
# [4] = viability loss in pontine glioma line – cell-based, SU-DIPG-IV, MIPE4.0, CellTiter-Glo, qHTS, dose response (AID 1347063; cut-off not given, nearly all actives have AC50 up to about 30 µM;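 further: compound exposure lasted 48 hours before the viability readout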); settings: CellTiter-Glo ATP luminescence
# [5] = viability loss in pontine glioma line – cell-based, SU-DIPG-XIII, MIPE5.0, CellTiter-Glo, qHTS, dose response (AID 1347064; cut-off not given, nearly all actives have AC50 up to about 23 µM;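 on AC50: cells exposed to compound for 48 hours before the viability read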); settings: CellTiter-Glo ATP luminescence
# [6] = viability loss in pontine glioma line – cell-based, SU-DIPG-XXV, MIPE5.0, CellTiter-Glo, qHTS, dose response (AID 1347065; cut-off not given, nearly all actives have AC50 up to about 26 µM;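 further: cells exposed to compound for 48 hours before ATP readout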); settings: CellTiter-Glo ATP luminescence
# [7] = growth inhibition of DIPG cells – cell-based, MIPE4.0 library, CellTiter-Glo luminescence, qHTS (AID 1347066; cut-off not given, nearly all actives have AC50 up to about 30 µM;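 further: cells exposed to compound for 48 hours before readout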); settings: SU-DIPG-VI viability, CellTiter-Glo ATP luminescence
# [8] = JHH-DIPG-1 glioma cell viability, MIPE5.0 library, CellTiter-Glo luminescence, qHTS (AID 1347067; cut-off not given, nearly all actives have AC50 up to about 26 µM;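 further: cells exposed to compound for 48 hours before readout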); settings: JHH-DIPG-1 glioma viability, CellTiter-Glo ATP luminescence
# [9] = viability loss with induced miR-34 in A549 – imaging, A549 dox-inducible miR-34, nuclei and caspase counts, primary screen (AID 1347080;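 active means compounds whose cell count with miR-34 switched on is under 0.7 times the count with it off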); settings: A549 miR-34 inducible, Hoechst nuclei count, 48 h
# [10] = compounds altering HSF1 focus formation in cells – imaging, Selleck Cancer Library (AID 1347162; in the data active means plate-normalised HSF1 focus index below about 0.46); settings: human cells, HSF1 nuclear foci imaging, at 10 µM; SSMD: measured here: HSF1 foci SSMD mean; cell count: measured here: cell number; plate-normalised HSF1 focus index: stronger effect = lower value
# [11] = MELAS cybrid and Rieske KO viability enhancers – cell-based, MELAS cybrids, Rieske KO mouse fibroblasts, CellTiter-Glo, primary screen (AID 1508586;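 active means mean z-score across replicates of 1.96 or higher in either the MELAS or the Rieske mutant cell line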;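 further: z relative to plate mean and SD of compound and empty wells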); settings: low glucose
# [12] = drug combination growth inhibition, ovarian cancer – cell-based, oncology-focused library, rucaparib conditional, profiling panel (AID 1508598); settings: patient-derived ovarian cancer cells, CellTiter-Glo viability, 144 h, stronger effect = lower value
# [13] = growth inhibition of DIPG cells – cell-based, MIPE5.0 library, qHTS (AID 1347068; cut-off not given, nearly all actives have IC50 up to about 30 µM;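 further: cells exposed to compound for 48 hours before viability readout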); settings: SU-DIPG-XXV viability
# [14] = stronger effect = lower value, cell number ratio, induced over uninduced
# [15] = measured here: relative caspase fold change +Dox/-Dox
# [16] = measured here: total cells with miR-34 induction, stronger effect = lower value
# [17] = measured here: total cells without miR-34 induction
# [18] = MELAS cybrid survival, CellTiter-Glo 48 h, stronger effect = higher value
# [19] = Rieske KO mouse fibroblast survival, CellTiter-Glo 72 h
# [20] = at 0.000305 µM, OCI-C5x cells, with rucaparib 10 µM, 100% = cells with rucaparib alone
# [21] = at 0.000305 µM, OCI-C5x cells, without rucaparib
# [22] = at 0.000305 µM, OCI-P5x cells, with rucaparib 20 µM, 100% = cells with rucaparib alone
# [23] = at 0.000305 µM, OCI-P5x cells, without rucaparib
# [24] = at 0.00122 µM, OCI-C5x cells, with rucaparib 10 µM, 100% = cells with rucaparib alone
# [25] = at 0.00122 µM, OCI-C5x cells, without rucaparib
# [26] = at 0.00122 µM, OCI-P5x cells, with rucaparib 20 µM, 100% = cells with rucaparib alone
# [27] = at 0.00122 µM, OCI-P5x cells, without rucaparib
# [28] = at 0.00488 µM, OCI-C5x cells, with rucaparib 10 µM, 100% = cells with rucaparib alone
# [29] = at 0.00488 µM, OCI-C5x cells, without rucaparib
# [30] = at 0.00488 µM, OCI-P5x cells, with rucaparib 20 µM, 100% = cells with rucaparib alone
# [31] = at 0.00488 µM, OCI-P5x cells, without rucaparib
# [32] = at 0.0195 µM, OCI-C5x cells, with rucaparib 10 µM, 100% = cells with rucaparib alone
structure (smiles),measurement,setting,value
Oc1cccc(-c2nc(N3CCOCC3)c3oc4ncccc4c3n2)c1,AC50,[1],0.525 µM (active)
same,AC50,[2],1.21 µM (active)
same,AC50,[3],0.215 µM (active)
same,AC50,[4],0.0429 µM (active)
same,AC50,[5],0.332 µM (active)
same,AC50,[6],0.186 µM (active)
same,AC50,[7],3.82 µM (active)
same,AC50,[8],5.25 µM (active)
same,fold change,[9]; [14],1.06 (inactive) and 0.903 (inactive)
same,fold change,[9]; [15],0.551 and 1.05
same,cell count,[9]; [16],2320 and 1430
same,cell count,[9]; [17],2190 and 1580
same,SSMD,[10],-4.03
same,cell count,[10],7310
same,plate-normalised HSF1 focus index,[10],0.749 (inactive)
same,z-score,[11]; [18],2.46 (active)
same,z-score,[11]; [19],-0.00105
same,viability,[12]; [20],109% (inactive)
same,viability,[12]; [21],110% (inactive)
same,viability,[12]; [22],120% (inactive)
same,viability,[12]; [23],103% (inactive)
same,viability,[12]; [24],109% (inactive)
same,viability,[12]; [25],104% (inactive)
same,viability,[12]; [26],117% (inactive)
same,viability,[12]; [27],98.5% (active)
same,viability,[12]; [28],75.7% (active)
same,viability,[12]; [29],93.3% (active)
same,viability,[12]; [30],106% (inactive)
same,viability,[12]; [31],103% (inactive)
same,viability,[12]; [32],79.3% (active)
same,viability,"[12]; at 0.0195 µM, OCI-C5x cells, without rucaparib",72.3% (active)
same,viability,"[12]; at 0.0195 µM, OCI-P5x cells, with rucaparib 20 µM, 100% = cells with rucaparib alone",113% (inactive)
same,viability,"[12]; at 0.0195 µM, OCI-P5x cells, without rucaparib",100% (inactive)
same,viability,"[12]; at 0.0781 µM, OCI-C5x cells, with rucaparib 10 µM, 100% = cells with rucaparib alone",103% (inactive)
same,viability,"[12]; at 0.0781 µM, OCI-C5x cells, without rucaparib",107% (inactive)
same,viability,"[12]; at 0.0781 µM, OCI-P5x cells, with rucaparib 20 µM, 100% = cells with rucaparib alone",97.5% (active)
same,viability,"[12]; at 0.0781 µM, OCI-P5x cells, without rucaparib",96.9% (active)
same,viability,"[12]; at 0.313 µM, OCI-C5x cells, with rucaparib 10 µM, 100% = cells with rucaparib alone",123% (inactive)
same,viability,"[12]; at 0.313 µM, OCI-C5x cells, without rucaparib",114% (inactive)
same,viability,"[12]; at 0.313 µM, OCI-P5x cells, with rucaparib 20 µM, 100% = cells with rucaparib alone",73.1% (active)
same,viability,"[12]; at 0.313 µM, OCI-P5x cells, without rucaparib",95.8% (active)
same,viability,"[12]; at 1.25 µM, OCI-C5x cells, with rucaparib 10 µM, 100% = cells with rucaparib alone",78.6% (active)
same,viability,"[12]; at 1.25 µM, OCI-C5x cells, without rucaparib",86.7% (active)
same,viability,"[12]; at 1.25 µM, OCI-P5x cells, with rucaparib 20 µM, 100% = cells with rucaparib alone",45.8% (active)
same,viability,"[12]; at 1.25 µM, OCI-P5x cells, without rucaparib",65.7% (active)
same,viability,"[12]; at 5 µM, OCI-C5x cells, with rucaparib 10 µM, 100% = cells with rucaparib alone",60.3% (active)
same,viability,"[12]; at 5 µM, OCI-C5x cells, without rucaparib",69.5% (active)
same,viability,"[12]; at 5 µM, OCI-P5x cells, with rucaparib 20 µM, 100% = cells with rucaparib alone",40.3% (active)
same,viability,"[12]; at 5 µM, OCI-P5x cells, without rucaparib",48.6% (active)
CN[C@@H]1C[C@H]2O[C@@](C)([C@@H]1OC)n1c3ccccc3c3c4c(c5c6ccccc6n2c5c31)C(=O)N[C@H]4O,AC50,[1],0.135 µM (active)
same,AC50,[2],0.59 µM (active)
same,AC50,[3],0.187 µM (active)
same,AC50,[4],1.32 µM (active)
same,AC50,[5],0.0855 µM (active)
same,AC50,[6],0.0303 µM (active)
same,AC50,[7],0.296 µM (active)
same,AC50,[8],0.0382 µM (active)
same,IC50,[13],0.605 µM (active)
COc1ccc(-n2nc(C(N)=O)c3c2C(=O)N(c2ccc(N4CCCCC4=O)cc2)CC3)cc1,outcome,[1],inactive
same,outcome,[2],inactive
same,outcome,[3],inactive
same,outcome,[4],inactive
same,outcome,[5],inactive
same,outcome,[6],inactive
same,outcome,[7],inactive
same,outcome,[8],inactive
same,fold change,[9]; [14],0.908 (inactive)
same,fold change,[9]; [15],0.921
same,cell count,[9]; [16],8080
same,cell count,[9]; [17],8900
same,z-score,[11]; [18],-0.515 (inactive)
same,z-score,[11]; [19],-0.309
CC(=O)Nc1cccc(-n2c(=O)n(C3CC3)c(=O)c3c(Nc4ccc(I)cc4F)n(C)c(=O)c(C)c32)c1,AC50,[1],0.0833 µM (active)
same,AC50,[2],0.235 µM (active)
same,AC50,[3],0.209 µM (active)
same,AC50,[4],3.32 µM (active)
same,AC50,[5],0.0833 µM (active)
same,AC50,[6],0.105 µM (active)
same,outcome,[7],inactive
same,AC50,[8],0.0417 µM (active)
same,fold change,[9]; [14],1.15 (inactive)
same,fold change,[9]; [15],0.672
same,cell count,[9]; [16],4330
same,cell count,[9]; [17],3760
same,SSMD,[10],3.07
same,cell count,[10],6560
same,plate-normalised HSF1 focus index,[10],1.16 (inactive)
same,z-score,[11]; [18],-0.421 (inactive)
same,z-score,[11]; [19],-0.112
same,viability,[12]; [20],123% (inactive)
same,viability,[12]; [21],120% (inactive)
same,viability,[12]; [22],109% (inactive)
same,viability,[12]; [23],102% (inactive)
same,viability,[12]; [24],102% (inactive)
same,viability,[12]; [25],122% (inactive)
same,viability,[12]; [26],89.6% (active)
same,viability,[12]; [27],89.5% (active)
same,viability,[12]; [28],105% (inactive)
same,viability,[12]; [29],113% (inactive)
same,viability,[12]; [30],75% (active)
same,viability,[12]; [31],74.2% (active)
same,viability,[12]; [32],111% (inactive)
